# From PubChem
# NPC1 prom act = NPC1 promoter activation | AID 485313 | 2.4% of 320,000 active | Potency, µM (series often up to 9.22 µM), for inactives: at the top dose activation, hits mostly activators | Huh7 NPC1 promoter luciferase reporter, 24 h; note: % of control where 0% means no effect; nearly all actives have a fitted effect of over 60% in size
#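 Cells: Huh7 expressing luciferase under the NPC1 promoter, 1500/well. Seeded 2 h, compound added, incubated 24 h at 37 °C. Luciferase reagent, 10 min ambient, then luminescence.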
# FLuc modulator = inhibits or activates purified firefly luciferase, miR-21 counter-screen. P08659. purified FLuc, Km substrates, luminescence inhibition. Potency, µM (titrated, usually from 57.5 µM), inactives show at the top dose activity change, negative = inhibition, hits mostly inhibitors. 6.9% of 360,000 active;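 note: plate controls were vehicle for no effect and reference inhibitor for full effect; nearly all actives have a fitted effect of over 55% in size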
# Target sequence (P08659 whole entry, looked up): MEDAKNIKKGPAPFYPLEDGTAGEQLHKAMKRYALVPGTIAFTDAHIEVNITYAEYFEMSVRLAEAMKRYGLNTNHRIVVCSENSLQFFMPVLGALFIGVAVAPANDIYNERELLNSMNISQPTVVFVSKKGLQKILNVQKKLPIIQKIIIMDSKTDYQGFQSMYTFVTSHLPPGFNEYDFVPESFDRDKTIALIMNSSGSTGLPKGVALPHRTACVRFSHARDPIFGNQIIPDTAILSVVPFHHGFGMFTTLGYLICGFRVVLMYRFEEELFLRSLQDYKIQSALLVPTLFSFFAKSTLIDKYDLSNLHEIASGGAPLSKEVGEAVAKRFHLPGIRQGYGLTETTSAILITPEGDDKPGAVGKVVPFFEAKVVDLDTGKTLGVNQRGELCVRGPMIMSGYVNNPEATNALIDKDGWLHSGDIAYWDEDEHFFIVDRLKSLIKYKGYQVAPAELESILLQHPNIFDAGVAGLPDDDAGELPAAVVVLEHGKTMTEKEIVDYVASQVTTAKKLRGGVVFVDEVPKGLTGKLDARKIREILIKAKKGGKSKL
#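 Biochemical qHTS of compounds, final roughly 60 µM downward over six points, against 10 nM purified firefly luciferase using Km concentrations of substrates (10 uM D-luciferin, 10 uM ATP) in Tris acetate pH 7.5 buffer; luminescence output.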
# SMN2 splice up = SMN2 splice variant enhancement; HEK293 SMN2-luciferase splicing reporter, luminescence, 30-36 h; Potency, µM (highest dose often 46.1 µM), inactives show top-dose activity change, positive = activation, usual class: activators; 2.8% of 210,000 active; note: % of control where 0% means no effect; nearly all actives have a fitted effect of over 55% in size
#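 qHTS luciferase splicing reporter: luminescence rises when SMN2 exon 7 is included in transfected HEK293 cells. Compound exposure lasted 30-36 h at 37C, with 4.5 mM final sodium butyrate as control, followed by a ONE-Glo read.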
# Rab9 promoter act = Rab9 promoter activation | Huh7 Rab9 promoter-luciferase reporter, luminescence, 24 h | Potency, µM (doses to about 9.22 µM), for the others: at the top dose activation, negative = inhibition, most hits filed as activators | 2.8% of 320,000 active; note: % of control where 0% means no effect; nearly all actives have a fitted effect of over 60% in size
#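 Stable Rab9-luc Huh7, 1500 cells/well, 2 h settle; cmpd in DMSO, 24 h, 37 °C/5% CO2; luciferase reagent 10 min RT; luminescence.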
# Luc counter = counter-screen: inhibitors of Kinase-Glo firefly luciferase | Q27757 | Kinase-Glo luciferase, ATP luminescence, 8 min | Potency, µM (highest dose often 38.3 µM), without a hit: at the top dose activity change, negative = inhibition, most hits filed as inhibitors | 0.28% of 200,000 active | AID 1379; note: % is set by controls: 0 for no effect and ±100 for the full control effect; nearly all actives have a fitted effect of over 60% in size
#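 Luminescence was the read-out, taken after 8-minute incubation at ambient temperature. Luciferase turned over luciferin with 10 uM ATP in imidazole pH 7.2 buffer containing KCl, MgCl2, Tween 20 and BSA.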
# Active calls of the source: *; ? = inconclusive; . = no result given; [ ] = another dose, or the depositor's remark. Hits are enriched below; roughly 7.3% of the tested compounds scored in any of these assays. Calls come from the whole dose curve; as a rule, active = well fitted curve in the direction sought with a large enough effect; inconclusive = small, poorly fitted or top-dose-only effect, or another doubt; inactive = no such curve, though single readings can be large; an effect the other way counts as inactive or inconclusive. Potency is the fitted concentration of half-maximal effect.
SMILES,NPC1 prom act,FLuc modulator,SMN2 splice up,Rab9 promoter act,Luc counter
COc1ccc(CNC(=O)Nc2ccc3c(c2)N(C)C(=O)c2ccccc2S3)cc1,.,1%,.,.,.
C[N+]1(CCC[N+]2(C)C[C@H]3[C@H](C2)[C@H]2C=C[C@@H]3CC2)CCOCC1 (some centres undefined),.,.,-16%[9.22 µM],.,-7%[7.66 µM]
CCCCC(=O)Nc1nnc(/C=C/c2ccc(OC)cc2)s1,16%,-12%,.,20%,.
O=C(NC(=S)Nc1ccccc1C(=O)O)c1ccc2ccccc2c1,-1%,?,.,14%,.
COC(=O)Nc1nnc(-c2ccccc2OC)s1,3.5µM*,11µM*,.,2.2µM*,.
CCC(=O)Nc1nnc(-c2ccc(OC)cc2)o1,13%,24µM*,15%,1%,-2%
Cc1ccc(C)c(CSc2nnc(C)n3c2cc2sccc23)c1,.,-11%,.,.,.
Cc1nc2ccccn2c1C(=O)/C=C/c1ccc(F)cc1,2.8µM*,3µM*,-39%,?,-4%
Cc1cc(NC(=O)c2ccco2)sc1C,2µM*,5.4µM*,.,2µM*,.
Cc1ccc(OCC(=O)c2ccc3c(c2)CCCC3)cc1C,0.56µM*,9.5µM*,22%,1.1µM*,0%
COc1c(Cl)cc(Cl)cc1/C=C(\C#N)c1nc2ccccc2[nH]1,.,2%,.,.,.
COc1ccc(N/C=C2/CCCCC2=O)cc1,?,15µM*,42%,?,-27%
COCCn1c(C)cc(O)c(C(c2ccccc2OC)N2CCCCC2)c1=O (centres undefined),.,-1%,.,.,.
Cc1nn(-c2ccccc2Cl)c(Cl)c1/C=N/Nc1nc2ccccc2s1,-20%,0.17µM*,-90%,-31%,-8%
Cc1cccc(C)c1NC(=O)NCCc1c[nH]c2ccccc12,.,-5%,-9%,.,.
CCOc1cc(OCC)cc(C(=O)Nc2cccc(-c3nc4ccccc4[nH]3)c2)c1,.,-1%,-48%,.,.
O=C(N/N=C/C=N/NC(=O)c1ccco1)c1ccco1,0%,-15%,.,1%,.
Nc1ccccc1N=Nc1ccccc1N,1.6µM*,5.4µM*,.,1.6µM*,.
Fc1ccc(Cc2cn3cc(-c4ccc(Cl)cc4)nc3s2)cc1,.,0.6µM*,?,.,.
O=C(Oc1ccccc1C(=O)Nc1ccccc1)c1ccc(Br)c([N+](=O)[O-])c1,1%,15µM*,-6%,15%,0%
COc1ccc(CCNc2ncnc3onc(C)c23)c(OC)c1,.,0%,.,.,.
COc1ccc(Oc2nc3c(c(=O)n(Cc4ccccc4Cl)c(=O)n3C)n2C)cc1,.,0%,1%,.,.
Cc1ccc(C(=O)Nc2ccc(CC(=O)O)cc2)o1,2%,?,?,-1%,-11%
CCOC(=O)C(C)n1nc(C)c2sc3ccccc3c2c1=O (centres undefined),-7%,-2%,16%,9%,-2%
S=C(c1ccc(OCc2ccccc2)cc1)N1CCCC1,?,19µM*,.,?,.
SMILES,NPC1 prom act,FLuc modulator,SMN2 splice up,Rab9 promoter act,Luc counter
Nc1ccc(O)c(-c2nc3ccccc3s2)c1,3.2µM*,6µM*,?,?,2%
CCc1ccc(Oc2c(C(F)(F)F)oc3c(CN4CCN(CC)CC4)c(O)ccc3c2=O)cc1,.,-12%,-18%,.,.
COc1ccc(NC(=O)/C=C/c2ccc(OC)c(OC)c2)cn1,-3%,?,.,-6%,-3%
CCn1c(CCCOc2ccc(Cl)cc2Cl)nnc1SCC(=O)Nc1cccc(F)c1,1%,9.5µM*,8%,-5%,-2%
COc1ccc(C2CC(c3ccccc3)=NN2c2ccc(N)cc2)cc1 (centres undefined),-5%,9.5µM*,8%,4%,-7%
Cc1cccc(N2CCN(C(=O)c3ccc(NC(=O)c4nsc5ccccc45)cc3)CC2)c1C,.,6µM*,.,.,.
Cn1c(CCN2CCCCC2)nc2cc(NC(=O)Nc3ccccc3)ccc21,-2%,-3%,.,-1%,.
COc1ccc(-c2csc(N=C(N)N)n2)cc1,?,15µM*,29%,?,0%
Cc1nn(-c2ccccc2)cc1C(=S)Nc1ccccc1,?,12µM*,23%,?,-1%
O=C(CSc1nccn1Cc1ccco1)Nc1cc(C(F)(F)F)ccc1Cl,.,-14%,.,.,.
COC(=O)CCSc1nc2sc3c(c2c(=O)n1Cc1ccccc1)CCC(C(C)(C)C)C3 (centres undefined),.,5%,13%,.,.
COc1ccc(OC)c(S(=O)(=O)N(C)CC(=O)Nc2ccc3c(c2)OCO3)c1,-1%,-13%,5%,0%,3%
Clc1ccc(CN2CCc3nc(Nc4ccc5c(c4)OCCO5)ncc3C2)cc1,.,-20%,.,.,.
COC(=O)CCS(=O)(=O)c1nc(-c2ccccc2)cc(C(F)(F)F)n1,-16%,1%,13µM*,-16%,-3%
Cc1ccccc1Cn1ccc(NC(=O)c2nn3cccnc3c2Cl)n1,12%,17µM*,-10%,27%,1%
O=C(NC1CCCCCC1)C(=O)NC1CC1,12%,-8%,.,15%,.
Cc1nc(Cl)cc(N/N=C/c2ccc(O)cc2O)n1,-1%,13µM*,.,4%,.
C/C(CC(=O)Nc1ccc2c(c1)OCCO2)=N\NC(=O)c1ccccc1Cl,9%,-17%,.,22%,.
Cc1cccc(-c2nc(SCc3cc(=O)c4c(C)cc(C)cc4[nH]3)n[nH]2)c1,.,-11%,.,.,.
